Reference: PubChem BioAssay (EPA / NIEHS)
Where a structure was tested more than once in an assay, its records may differ in their call. The source made the active and inactive calls. Rule for the calls: active = hit-call score of the fitted dose curve at least 0.9, where 1 is the maximum; inactive = score below 0.9.

How the values were obtained:
[1] = read-out: Plasminogen activator inhibitor-1 (PAI1), SERPINE1 (gene 5054); experiment: BSK_MyoF_PAI1: BioMAP Diversity Plus: MyoF Assay for Plasminogen activator inhibitor-1 (PAI1) Biomarker Activity (AID 2284256); settings: primary human lung fibroblasts
Procedure, shortened: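 Primary human lung fibroblasts are dosed and incubated 24 h. PAI-1 is then measured by ELISA, while parallel cultures undergo SRB staining for overt cytotoxicity. Increases over DMSO define activity.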

[2] = read-out: Interleukin-8 (IL8), CXCL8 (gene 3576); experiment: BSK_MyoF_IL8: BioMAP Diversity Plus: MyoF Assay for Interleukin-8 (IL8) Biomarker Activity (AID 2284261); settings: primary human lung fibroblasts
Procedure, shortened: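 IL-8 levels were measured by ELISA in human lung fibroblasts harvested 24 h after compound addition. Responses were analysed as gain of signal over the DMSO baseline.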

Decorin, DCN (gene 1634) = experiment: BSK_MyoF_Decorin: BioMAP Diversity Plus: MyoF Assay for Decorin Biomarker Activity (AID 2284265); settings: primary human lung fibroblasts
Procedure, shortened: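 Compound is added to lung fibroblast cultures; cells incubate 24 h; decorin is then measured by ELISA; the response is analysed upward against DMSO controls.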

[3] = BSK_MyoF_SRB: Viability Assessment in the BioMAP Diversity Plus: MyoF Assay (AID 2284267); settings: primary human lung fibroblasts;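 note: total protein by SRB absorbance in parallel cultures as cytotoxicity measure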
Procedure, shortened: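 Cytotoxicity read-out: after 10% TCA fixation, parallel human lung fibroblast cultures were stained with 0.1% SRB at 24 h post-dosing and read at 560 nm; DMSO served as baseline.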

[4] = read-out: Matrix Metallopeptidase 1 (MMP1), MMP1 (gene 4312); experiment: BSK_MyoF_MMP1: BioMAP Diversity Plus: MyoF Assay for Matrix Metallopeptidase 1 (MMP1) Biomarker Activity (AID 2284268); settings: primary human lung fibroblasts
Procedure, shortened: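 Lung fibroblast cultures were dosed with test chemicals and, after 24 h, MMP1 levels were measured by ELISA; responses were referenced to DMSO and analysed for increases.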

[5] = read-out: TIMP metallopeptidase inhibitor 1 (TIMP1), TIMP1 (gene 7076); experiment: BSK_MyoF_TIMP1: BioMAP Diversity Plus: MyoF Assay for TIMP metallopeptidase inhibitor 1 (TIMP1) Biomarker Activity (AID 2284269); settings: primary human lung fibroblasts
Procedure, shortened: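 Primary human lung fibroblasts, MyoF multiplex system; chemical exposure 24 h; TIMP-1 by ELISA; positive fitting direction vs DMSO control.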

[6] = read-out: Plasminogen activator inhibitor-1 (PAI1), SERPINE1 (gene 5054); experiment: BSK_KF3CT_PAI1: BioMAP Diversity Plus: KF3CT Assay for Plasminogen activator inhibitor-1 (PAI1) Biomarker Activity (AID 2284252); settings: primary human keratinocytes with fibroblasts
Procedure, shortened: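 PAI-1 levels quantified by ELISA after 24 h compound exposure of primary human skin keratinocytes co-cultured with fibroblasts. Activity is the gain relative to DMSO; cytotoxicity tracked in parallel cultures via SRB staining.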

[7] = read-out: Interleukin-8 (IL8), CXCL8 (gene 3576); experiment: BSK_KF3CT_IL8: BioMAP Diversity Plus: KF3CT Assay for Interleukin-8 (IL8) Biomarker Activity (AID 2284254); settings: primary human keratinocytes with fibroblasts
Procedure, shortened: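 Chemicals were added to co-cultured human keratinocytes and foreskin fibroblasts, incubated 24 h, then IL-8 was quantified by ELISA. Cytotoxicity was tracked by sulforhodamine B total-protein staining in parallel cultures.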

[8] = read-out: Macrophage Inflammatory Protein-1 Alpha (MIP1a), CCL3 (gene 6348); experiment: BSK_IMphg_MIP1a: BioMAP Diversity Plus: IMphg Assay for Macrophage Inflammatory Protein-1 Alpha (MIP1a) Biomarker Activity (AID 2284255); settings: primary human endothelial cells with macrophages
Procedure, shortened: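 MIP-1a protein levels were quantified by ELISA after 24 h treatment of human endothelial cell–macrophage co-cultures, compared with DMSO. Parallel cultures were fixed with TCA and stained with 0.1% SRB to gauge overt cytotoxicity.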

CD69, CD69 (gene 969) = experiment: BSK_IMphg_CD69: BioMAP Diversity Plus: IMphg Assay for CD69 Biomarker Activity (AID 2284257); settings: primary human endothelial cells with macrophages
Procedure, shortened: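 Readout is ELISA for CD69 in primary human venular endothelial cell/macrophage co-culture, taken at 24 h post-dosing. SRB staining of parallel cultures gauged overt cytotoxicity; signal increase versus DMSO defined activity.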

[9] = read-out: Eotaxin 3, CCL26 (gene 10344); experiment: BSK_BF4T_Eotaxin3: BioMAP Diversity Plus: BF4T Assay for Eotaxin 3 Biomarker Activity (AID 2284258); settings: primary human bronchial epithelial cells with fibroblasts
Procedure, shortened: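 ELISA measurement of Eotaxin-3 after 24 h chemical exposure in a bronchial epithelial/dermal fibroblast co-culture, with DMSO as baseline. Parallel SRB staining (0.1% SRB after 10% TCA fixation, 560 nm) flagged overt cytotoxicity.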

[10] = read-out: Monocyte Chemoattractant Protein-1 (MCP1), CCL2 (gene 6347); experiment: BSK_BF4T_MCP1: BioMAP Diversity Plus: BF4T Assay for Monocyte Chemoattractant Protein-1 (MCP1) Biomarker Activity (AID 2284259); settings: primary human bronchial epithelial cells with fibroblasts
Procedure, shortened: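 MCP-1 ELISA readout taken 24 h after dosing in the BF4T system (bronchial epithelial cells plus dermal fibroblasts). Parallel SRB total-protein staining flagged cytotoxicity; DMSO served as baseline, positive fitting direction.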

[11] = read-out: Intercellular Adhesion Molecule 1 (ICAM1), ICAM1 (gene 3383); experiment: BSK_BF4T_ICAM1: BioMAP Diversity Plus: BF4T Assay for Intercellular Adhesion Molecule 1 (ICAM1) Biomarker Activity (AID 2284260); settings: primary human bronchial epithelial cells with fibroblasts
Procedure, shortened: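 ICAM-1 levels measured by ELISA after 24 h chemical treatment of bronchial epithelial cell/dermal fibroblast co-cultures, read against DMSO baseline. Overt cytotoxicity checked in parallel cultures by sulforhodamine B staining.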

CD90, THY1 (gene 7070) = experiment: BSK_BF4T_CD90: BioMAP Diversity Plus: BF4T Assay for CD90 Biomarker Activity (AID 2284262); settings: primary human bronchial epithelial cells with fibroblasts
Procedure, shortened: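 CD90 levels by ELISA after 24 h treatment of human bronchial epithelial cell/dermal fibroblast cultures, analysed versus DMSO. Overt cytotoxicity checked in parallel cultures by sulforhodamine B staining.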

[12] = read-out: Interleukin-8 (IL8), CXCL8 (gene 3576); experiment: BSK_BF4T_IL8: BioMAP Diversity Plus: BF4T Assay for Interleukin-8 (IL8) Biomarker Activity (AID 2284263); settings: primary human bronchial epithelial cells with fibroblasts
Procedure, shortened: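 Human bronchial epithelial cells with dermal fibroblasts co-culture; IL-8 measured by ELISA 24 hours after dosing, fitted vs DMSO. Cytotoxicity tracked in parallel cultures by SRB total-protein staining.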

[13] = read-out: Interleukin-1 alpha (IL1a), IL1A (gene 3552); experiment: BSK_BF4T_IL1a: BioMAP Diversity Plus: BF4T Assay for Interleukin-1 alpha (IL1a) Biomarker Activity (AID 2284264); settings: primary human bronchial epithelial cells with fibroblasts
Procedure, shortened: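 ELISA read-out of IL-1α from bronchial epithelial cell/dermal fibroblast co-cultures 24 h after compound addition. Increases scored against DMSO negative control. Cytotoxicity monitored by sulforhodamine B staining of parallel cultures.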

KRT18 (gene 3875) = experiment: BSK_BF4T_Keratin818: BioMAP Diversity Plus: BF4T Assay for Keratin 818 Biomarker Activity (AID 2284266); settings: primary human bronchial epithelial cells with fibroblasts
Procedure, shortened: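 Keratin 8/18 levels quantified by ELISA after 24 h chemical treatment of bronchial epithelial cell/dermal fibroblast co-cultures, fitted in positive direction relative to DMSO. Parallel SRB staining tracks overt cytotoxicity.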

[14] = read-out: Matrix Metallopeptidase 1 (MMP1), MMP1 (gene 4312); experiment: BSK_BF4T_MMP1: BioMAP Diversity Plus: BF4T Assay for Matrix Metallopeptidase 1 (MMP1) Biomarker Activity (AID 2284270); settings: primary human bronchial epithelial cells with fibroblasts
Procedure, shortened: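 MMP-1 quantified by ELISA in primary human bronchial epithelial/dermal fibroblast co-cultures, 24 hours post-dosing, with DMSO as baseline; parallel sulforhodamine B staining (560 nm) tracks overt cytotoxicity.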

Measured: AC50

CC(=O)Nc1ccc(N=Nc2cc(C)ccc2O)cc1
active: [4] 31 µM
inactive: [1] | [2] | Decorin, DCN (gene 1634) | [3] | [5]

CCN(CC)c1ccc2c(C)cc(=O)oc2c1
inactive: [1] | [2] | Decorin, DCN (gene 1634) | [3] | [4] | [5]

C=C(C)C(=O)OCCC(F)(F)C(F)(F)C(F)(F)C(F)(F)C(F)(C(F)(F)F)C(F)(F)F
inactive: [6] | [7] | [8] | [1] | CD69, CD69 (gene 969) | [9] | [10] | [11] | [2] | CD90, THY1 (gene 7070) | [12] | [13] | Decorin, DCN (gene 1634) | KRT18 (gene 3875) | [4] | [5]

NC(=O)C(F)(F)C(F)(F)C(F)(F)C(F)(F)F
active: [10] 26.5 µM
inactive: [6] | [7] | [8] | [1] | CD69, CD69 (gene 969) | [9] | [10] | [11] | [2] | CD90, THY1 (gene 7070) | [13] | Decorin, DCN (gene 1634) | KRT18 (gene 3875) | [3] | [4] | [5]

Oc1ccc(Nc2ccccc2)cc1
active: [1] 7.66 µM | [2] 3.97 µM
inactive: Decorin, DCN (gene 1634) | [4] | [5]

CCCCNc1ccccc1
inactive: [1] | [2] | Decorin, DCN (gene 1634) | [4] | [5]

CCCCOCCOCCOC(=O)CCCCC(=O)OCCOCCOCCCC
inactive: [1] | [2] | Decorin, DCN (gene 1634) | [4] | [5]

FC(F)(F)C(F)(F)C(F)(F)C(F)(F)C(F)(F)C(F)(F)C(F)(F)C(F)(F)CCS
inactive: [6] | [7] | [8] | [1] | CD69, CD69 (gene 969) | [9] | [10] | [11] | [2] | CD90, THY1 (gene 7070) | [13] | Decorin, DCN (gene 1634) | KRT18 (gene 3875) | [3] | [4] | [5]

O=C(O)C(F)(OC(F)(F)C(F)(OC(F)(F)C(F)(F)C(F)(F)F)C(F)(F)F)C(F)(F)F (configuration not stated)
inactive: [6] | [7] | [8] | [1] | CD69, CD69 (gene 969) | [9] | [10] | [11] | [2] | CD90, THY1 (gene 7070) | [13] | Decorin, DCN (gene 1634) | KRT18 (gene 3875) | [4] | [5] | [14]

CO[Si](OC)(c1ccccc1)c1ccccc1
inactive: [2] | Decorin, DCN (gene 1634) | [5]
active: [1] 30.5 µM | [4] 28.9 µM
